Laboratory results published in PubChem BioAssay (NCATS).
Where “and” joins values, the source holds several entries; their conditions need not be identical. Equal entries are not always repeated. Values without a mark were called inactive. Inconclusive results are not listed. Calls of active or inactive are those of the source. Unless noted, calls come from the whole dose curve; as a rule, active = well fitted curve in either direction with a large enough effect (not every such curve was filed as active); inconclusive = small, poorly fitted or top-dose-only effect, or another doubt; inactive = flat fitted curve, though single readings scatter.

Columns and labels:
[1] = AP1 Signaling Pathway (AID 357); conditions: ME-180 AP-1-bla reporter, EGF-induced, beta-lactamase ratio, 5 h;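 note: ME-180 reporter cells stimulated with EGF at its EC50 level; % is set by controls: 0 for no effect and ±100 for the full control effect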
Outline: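 In this screen, ME-180 cells in Opti-MEM with 0.5% dialyzed FBS received EC50 EGF and compound titrations for 5 h. AP-1 reporter beta-lactamase was detected via CCF4 ratio, giving AC50 for positive and negative modulators.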

[2] = target: Cytochrome P450 1A2 (Homo sapiens) (UniProt P05177); test: p450-cyp1a2 (AID 410; calls by dose curve; note: potency is the fitted concentration of half-maximal effect;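 for activity change, negative = inhibition: -100% = full effect of reference inhibitor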); conditions: recombinant CYP1A2, luciferin-ME demethylation, luminescence; series mostly up to 25.6 µM
Sequence of Cytochrome P450 1A2 (Homo sapiens) (P05177 whole entry, looked up): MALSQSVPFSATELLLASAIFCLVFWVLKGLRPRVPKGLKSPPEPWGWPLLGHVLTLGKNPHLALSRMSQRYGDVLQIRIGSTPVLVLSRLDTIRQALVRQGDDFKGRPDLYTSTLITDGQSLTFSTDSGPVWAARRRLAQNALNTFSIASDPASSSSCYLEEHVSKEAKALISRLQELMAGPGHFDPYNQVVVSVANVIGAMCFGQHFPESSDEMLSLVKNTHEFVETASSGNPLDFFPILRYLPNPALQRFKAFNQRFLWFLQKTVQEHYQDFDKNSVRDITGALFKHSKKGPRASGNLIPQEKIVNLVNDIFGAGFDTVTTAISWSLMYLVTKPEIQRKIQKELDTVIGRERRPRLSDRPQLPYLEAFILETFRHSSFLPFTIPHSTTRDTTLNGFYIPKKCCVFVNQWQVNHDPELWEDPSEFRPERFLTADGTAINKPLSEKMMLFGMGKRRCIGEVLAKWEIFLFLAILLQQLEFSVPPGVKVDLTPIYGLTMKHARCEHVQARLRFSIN
Outline: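 20nM CYP1A2 with 100uM Luciferin-ME (at Km) in 100mM KPO4; compound preincubated 10 min, NADPH regeneration added, 60 min at room temperature. Luciferin quantified by luminescence after detection reagent; normalized to 57 uM furafylline.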

[3] = NFAT Signaling Pathway (AID 444); conditions: Jurkat NFAT-bla M1, carbachol, beta-lactamase ratio, 5 h;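 note: carbachol stimulus at about its EC50 of 1 µM final; % is set by controls: 0 for no effect and ±100 for the full control effect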
Outline: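 Jurkat cells carrying an NFAT-driven β-lactamase reporter and co-transfected muscarinic M1 receptor were treated with compound plus carbachol (1 uM final, an EC50 level) for 5 h at 37 °C. CCF4 loading followed for 1 h at RT; 460/530 nm ratio gave %activity.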

[4] = Stat Signaling Pathway (AID 446); conditions: ME-180 SIE beta-lactamase reporter, IL-6 stimulated, 5 h;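 note: ME-180 cervical cancer cells given 40 pM IL-6 alongside compound; SIE-controlled beta-lactamase reporter measured as 460/530 nm FRET emission ratio; % is set by controls: 0 for no effect and ±100 for the full control effect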
Outline: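 Screening format detects activators and inhibitors alike: ME-180 SIE-bla cells stimulated at 40 pM IL-6 for 5 hrs with compound, then dual-emission beta-lactamase read at 405 nm excitation.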

[5] = target: Glucocorticoid receptor (Homo sapiens) (UniProt P04150); test: GR-GFP Redistribution (AID 450;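 active = compounds whose dose series gives a full or clear partial fitted curve of increased nuclear translocation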; note: potency is the fitted concentration of half-maximal effect); conditions: U2OS GR-GFP nuclear translocation, laser cytometry, 2 h
Sequence of Glucocorticoid receptor (Homo sapiens) (P04150 whole entry, looked up, the tested form may be a part): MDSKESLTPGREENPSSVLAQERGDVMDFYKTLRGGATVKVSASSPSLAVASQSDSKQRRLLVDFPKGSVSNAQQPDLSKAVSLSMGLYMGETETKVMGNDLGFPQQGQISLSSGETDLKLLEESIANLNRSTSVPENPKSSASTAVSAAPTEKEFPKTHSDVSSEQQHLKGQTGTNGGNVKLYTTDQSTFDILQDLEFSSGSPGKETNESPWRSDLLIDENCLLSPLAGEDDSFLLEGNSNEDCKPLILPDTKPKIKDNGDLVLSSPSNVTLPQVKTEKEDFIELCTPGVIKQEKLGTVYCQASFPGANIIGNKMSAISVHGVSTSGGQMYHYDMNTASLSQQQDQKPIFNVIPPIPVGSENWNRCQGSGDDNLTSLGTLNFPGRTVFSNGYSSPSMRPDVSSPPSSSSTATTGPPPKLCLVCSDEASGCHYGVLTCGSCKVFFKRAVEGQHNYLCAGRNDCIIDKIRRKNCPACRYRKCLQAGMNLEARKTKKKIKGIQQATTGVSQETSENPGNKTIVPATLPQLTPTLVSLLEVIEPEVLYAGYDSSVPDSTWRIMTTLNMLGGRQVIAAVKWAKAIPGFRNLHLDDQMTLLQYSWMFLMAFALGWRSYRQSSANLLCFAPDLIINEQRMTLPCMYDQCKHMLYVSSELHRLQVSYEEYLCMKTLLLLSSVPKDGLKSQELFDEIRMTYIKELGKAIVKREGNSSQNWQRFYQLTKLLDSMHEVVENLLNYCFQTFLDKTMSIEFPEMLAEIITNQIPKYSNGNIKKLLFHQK

[6] = target: Glucocorticoid receptor (Homo sapiens) (UniProt P04150); test: GR-EFC Redistribution (AID 451; calls by dose curve; note: potency is the fitted concentration of half-maximal effect); conditions: CHO-K1 GR-EFC translocation, beta-gal luminescence, 2 h
Outline: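 CHO-K1 cells stably expressing nuclear-localized β-gal enzyme acceptor and GR fused C-terminally to the enzyme donor fragment; ligand-driven nuclear translocation restores β-gal by complementation. Compounds titrated up to 46 uM final, 2 h at 37 °C; luminescence read.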

[7] = target: Mitogen-activated protein kinase 10 (Mus musculus) (UniProt Q61831); test: JNK3 AlphaScreen Assay (AID 530); conditions: JNK3 lysate, c-Jun phosphorylation; series mostly up to 25.6 µM;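 note: kinase came from lysate of stimulated human HepG2 cells; signal reports phosphorylation of biotinylated GST-cJun 1-79 at Ser73 with 10 µM ATP; % is set by controls: 0 for no effect and ±100 for the full control effect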
Outline: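 Inhibitors reduce antibody binding to phosphorylated biotin-cJun, lowering AlphaScreen luminescence. Lysates from HepG2 cells pre-activated by IL-1beta plus TNF-alpha supplied JNK3; compounds were titrated.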

[8] = Cell Viability - BJ (AID 421; calls by dose curve;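 note: potency is the fitted concentration of half-maximal effect; cells exposed to compound for 40 hours at 37 °C before readout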); conditions: BJ fibroblast viability, qHTS
Outline: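 Cytotoxicity in human BJ foreskin fibroblasts is scored as loss of cellular ATP after a 40-hour exposure, measured by luciferase luminescence. Controls are DMSO and 100 uM tamoxifen.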

[9] = Cell Viability - Jurkat (AID 426;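 active = dose-dependent loss of cell ATP signal giving a full or clear fitted curve, ranked by lower potency value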;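 note: potency is the fitted concentration of half-maximal effect; cells exposed to compound for 40 hours at 37 °C before ATP read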); conditions: qHTS
Outline: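 Jurkat (Clone E6-1) cells, 5000/well in complete medium, exposed to compounds for 40 hr at 37C; intracellular ATP measured by CellTiter-Glo luminescence after 20 min at room temperature. AC50 from Hill fits.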

[10] = Cell Viability - Hek293 (AID 427;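 active = compounds whose dose-response curve shows a full or clear partial loss of cell viability, called from curve shape rather than a numeric limit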;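 note: potency is the fitted concentration of half-maximal effect; cells exposed to compound for 40 hours at 37 °C before reading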); conditions: qHTS
Outline: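 qHTS, human embryonic kidney (adenovirus-transformed) cells; 40 hr cpd, 37 °C; CellTiter-Glo ATP luminescence. Norm: DMSO = 0, 100 uM tamoxifen = 100% inhibition. Hill-fit AC50.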

[11] = Cell Viability - HepG2 (AID 433; calls by dose curve;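 note: potency is the fitted concentration of half-maximal effect; potency for ATP loss meaning cytotoxicity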); conditions: qHTS
Outline: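 Cytotoxicity read as ATP loss (CellTiter-Glo luminescence) after 40 hr compound exposure of HepG2, 1500 cells/well, 37 °C. AC50 by Hill equation; 0% set by DMSO, 100% inhibition by 100 uM tamoxifen.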

[12] = Cell Viability - SK-N-SH (AID 435; calls by dose curve; note: potency is the fitted concentration of half-maximal effect); conditions: SK-N-SH neuroblastoma cell viability qHTS
Outline: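 qHTS cytotoxicity: CellTiter-Glo ATP luminescence after 40 h compound exposure of human neuroblastoma SK-N-SH cells at 37 °C. AC50 derived by Hill-equation fitting, with DMSO as basal and 100 uM tamoxifen as full inhibition.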

[13] = Cell Viability - N2a (AID 540; active = well fitted cell-killing curve with a large enough effect; note: potency is the fitted concentration of half-maximal effect; nearly all actives have a fitted effect of over 45% in size); conditions: N2a mouse neuroblastoma cell viability; activity change, negative = cytotoxicity: at 92.2 µM (top of the series)
Outline: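 Mouse neuroblastoma N2a cells, 1500/well, exposed to compounds 40 h at 37 °C in complete medium. Viability measured as cellular ATP by CellTiter-Glo luminescence; AC50 from Hill fits of concentration-response.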

[14] = Cell Viability - H-4-II-E (AID 543; active = well fitted cell-killing curve with a large enough effect; note: potency is the fitted concentration of half-maximal effect; nearly all actives have a fitted effect of over 35% in size); conditions: H-4-II-E rat hepatoma viability; series mostly up to 92.2 µM
Outline: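 Rat hepatoma H-4-II-E cells, 1500 per well, treated 40 h at 37 °C in complete medium. Cellular ATP read by CellTiter-Glo luminescence; AC50 from Hill fits of concentration-response.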

[15] = Cell Viability - SH-SY5Y (AID 544; active = well fitted cell-killing curve with a large enough effect; note: potency is the fitted concentration of half-maximal effect; nearly all actives have a fitted effect of over 55% in size); conditions: SH-SY5Y neuroblastoma cell viability; viability change, negative = cytotoxic: at 92.2 µM (top of the series)
Outline: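 SH-SY5Y human neuroblastoma cells (1500/well) incubated 5 h, then compound-treated 40 h at 37 °C in complete medium. Viability read as intracellular ATP by CellTiter-Glo luminescence after 20 min; AC50 from Hill-equation fits of qHTS concentration-response.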

[16] = Cell Viability - Renal Proximal Tubule (AID 545; active = well fitted cell-killing curve with a large enough effect; note: potency is the fitted concentration of half-maximal effect; nearly all actives have a fitted effect of over 40% in size); conditions: renal proximal tubule cells viability, primary cells of rat origin; activity change, negative = cytotoxicity: at 91.7 µM (top of the series)
Outline: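 Viability taken as intracellular ATP (CellTiter-Glo luminescence) after 40 hr, 37 °C compound treatment of primary proximal tubule cells from rat kidney, 1000 cells/well; Hill-equation fits of qHTS concentration-response data gave AC50.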

## C[C@H]1[C@H](NC(=O)/C(=N/OC(C)(C)C(=O)O)c2csc(N)n2)C(=O)N1S(=O)(=O)O (stereo in doubt)
[1]; at 17.2 µM (top of the series)
  activity change, negative = inhibition: 1.44%
[2]
  Potency: inactive
[3]; at 17.2 µM (top of the series)
  activity change, negative = inhibition: 3.56%
[4]; at 17.2 µM (top of the series)
  activity, negative = inhibition: 8.78%
[5]
  Potency: > 20.6 µM
[6]
  Potency: > 20.6 µM
[7]
  outcome: inactive

## COc1c2occc2c(OC)c2c(=O)cc(C)oc12
[1]; at 17.2 µM (top of the series)
  activity change, negative = inhibition: 4.61% and -2.27%
[2]
  Potency: 0.02 µM (active)
[3]; at 17.2 µM (top of the series)
  activity change, negative = inhibition: 4.03% and 8.21%
[4]; at 17.2 µM (top of the series)
  activity, negative = inhibition: 7.57% and -1.58%
[5]
  Potency: > 20.6 µM
[6]
  Potency: > 20.6 µM
[7]
  outcome: inactive

## Oc1cc(O)c2c(c1)O[C@H](c1ccc(O)c(O)c1)[C@H](O)C2
[1]; at 17.2 µM (top of the series)
  activity change, negative = inhibition: 10.1% and 0.263%
[1]; at 38 µM (top of the series)
  activity change, negative = inhibition: -5.09%
[2]
  Potency: inactive
[3]; at 17.2 µM (top of the series)
  activity change, negative = inhibition: -6.82% and 0.191%
[3]; at 38 µM (top of the series)
  activity change, negative = inhibition: -2.11%
[4]; at 17.2 µM (top of the series)
  activity, negative = inhibition: -2.66% and 0.865%
[4]; at 38 µM (top of the series)
  activity, negative = inhibition: -26.7%
[5]
  Potency: > 46 µM and > 20.6 µM
[6]
  Potency: > 46 µM and > 20.6 µM
[7]
  outcome: inactive

## COc1cccc2c1C(=O)c1c(O)c3c(c(O)c1C2=O)C[C@@](O)(C(C)=O)C[C@@H]3O[C@H]1C[C@H](N)[C@H](O)[C@H](C)O1
[1]; at 17.2 µM (top of the series)
  activity change, negative = inhibition: -116% (active)
[2]
  Potency: 31.6 µM (active)
[8]
  Potency: 4.61 µM (active)
[9]
  Potency: 0.0218 µM (active)
[10]
  Potency: 0.00723 µM (active)
[11]
  Potency: 49.7 µM (active)
[12]
  Potency: 0.0141 µM (active)
[3]; at 17.2 µM (top of the series)
  activity change, negative = inhibition: -129% (active)
[4]; at 17.2 µM (top of the series)
  activity, negative = inhibition: -103% (active)
[5]
  Potency: > 46 µM and > 20.6 µM
[6]
  Potency: > 46 µM
[13]
  Potency: 0.251 µM (active)
[14]
  Potency: 3.16 µM (active)
[15]
  Potency: 0.00794 µM (active)
[16]
  Potency: 3.98 µM (active)

## CCCn1c(=O)[nH]c(=O)c2[nH]cnc21
[1]; at 17.2 µM (top of the series)
  activity change, negative = inhibition: 4.48%
[1]; at 38 µM (top of the series)
  activity change, negative = inhibition: 4.71%
[2]
  Potency: inactive
[3]; at 17.2 µM (top of the series)
  activity change, negative = inhibition: -21.8%
[3]; at 38 µM (top of the series)
  activity change, negative = inhibition: 4.56%
[4]; at 17.2 µM (top of the series)
  activity, negative = inhibition: 4.71%
[4]; at 38 µM (top of the series)
  activity, negative = inhibition: -5.28%
[7]
  outcome: inactive

## Nc1nc2ncc(CNc3ccc(C(=O)N[C@@H](CCC(=O)O)C(=O)O)cc3)nc2c(=O)[nH]1
[1]; at 17.2 µM (top of the series)
  activity change, negative = inhibition: 0.033%
[2]
  Potency: inactive
[3]; at 17.2 µM (top of the series)
  activity change, negative = inhibition: 2.08%
[4]; at 17.2 µM (top of the series)
  activity, negative = inhibition: 1.24%
[5]
  Potency: > 20.6 µM
[6]
  Potency: > 20.6 µM
[7]
  outcome: inactive
